# Target: T1, Aspartate--tRNA(Asp/Asn) ligase (Mycobacterium tuberculosis (strain ATCC 25618 / H37Rv)) (UniProt P9WFW3)
# T1 sequence (whole entry): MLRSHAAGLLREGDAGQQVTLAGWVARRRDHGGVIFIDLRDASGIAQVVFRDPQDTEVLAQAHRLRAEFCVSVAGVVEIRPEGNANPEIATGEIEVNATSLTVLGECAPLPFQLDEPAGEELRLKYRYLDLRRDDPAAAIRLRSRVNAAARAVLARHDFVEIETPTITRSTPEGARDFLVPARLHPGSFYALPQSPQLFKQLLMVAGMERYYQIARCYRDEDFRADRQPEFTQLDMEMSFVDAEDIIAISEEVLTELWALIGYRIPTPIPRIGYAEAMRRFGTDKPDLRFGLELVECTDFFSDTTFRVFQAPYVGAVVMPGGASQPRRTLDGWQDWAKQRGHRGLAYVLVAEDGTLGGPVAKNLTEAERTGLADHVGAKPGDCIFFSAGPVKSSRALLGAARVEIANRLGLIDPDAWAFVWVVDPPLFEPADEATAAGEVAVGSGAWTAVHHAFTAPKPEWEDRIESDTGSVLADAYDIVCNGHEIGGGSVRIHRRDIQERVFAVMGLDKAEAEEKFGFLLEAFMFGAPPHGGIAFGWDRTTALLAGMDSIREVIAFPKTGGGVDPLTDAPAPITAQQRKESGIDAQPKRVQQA
# Test: Assay for Asp RNA synthetase-1 from Mycobacterium tuberculosis
# Type: functional
# Set-up: scale not given: in the data most compounds retested in dose-response had high values
# Details: 30 µM
row,SMILES,Percent Effect [%]
1,O=C(NCc1csc(Br)c1)c1ccc(=O)[nH]n1,-0.83
2,Cn1ccnc1CN1CCCC1c1noc(C2CC2)n1 (stereo not given),-0.426
3,CCOC(C)c1nc(CN2CCN(c3nccc(C)n3)CC2)cs1 (stereo not given),-0.859
4,Cc1ccc2cc(C(=O)NCCn3nc4ccccn4c3=O)[nH]c2c1,-5.08
5,Cc1ncc(CNCC2CCCN2c2cccnn2)s1 (stereo not given),0.684
6,CC1CCN(CCNC(=O)c2cncnc2C(C)C)CC1,-2.54
7,Cc1cnn(CC2CCCCN2Cc2nc(-c3ccoc3)no2)c1 (stereo not given),2.91
8,O=C(NC1CCC1)[C@@H]1CCO[C@@H]2CCN(CCc3ccccc3)C[C@H]21,-2.94
9,CN(CCC#N)C(=O)CN1CCCC1c1ccsc1 (stereo not given),2.1
10,Cn1ccc(NC(=O)Cc2cccc(F)c2)n1,3.36
11,CCN(CC(=O)NC(C)C)S(=O)(=O)N1CCCCCC1,-4.33
12,CCn1nc(C(C)C)cc1C(=O)NCCCOC,-1.73
13,Cc1ccc(N2CCCC(NCC(=O)NCC3CC3)C2)nn1 (stereo not given),-5.2
14,Cc1cnc2c(c1NCc1ccncc1)c(=O)n(C)c(=O)n2C,-5.41
15,CCCc1noc(CCC(=O)N2CCCC2c2ccsc2)n1 (stereo not given),-1.06
16,Cc1ncsc1C(=O)N1CCCN(Cc2cscn2)CC1,1.47
17,CN(Cc1ccco1)C[C@H]1OC[C@@H]2CCN(Cc3nccs3)C[C@@H]21,4.31
18,COCC1c2c(cnn2CC2CC2)CCN1Cc1cccs1 (stereo not given),-0.524
19,O=C1CCSCC(C(=O)N2CCN(C3CCCCC3)CC2)N1 (stereo not given),-4.14
20,CCN(CC)C1CCN(C(=O)NCc2c(C)noc2C)CC1,0.182

row,SMILES,Percent Effect [%]
1,Cc1cccc(CN2C(=O)CO[C@@H]3CN(CCO)C[C@H]32)c1,-4.77
2,COc1ncccc1C(=O)N1CCn2c(COCC3CC3)cnc2C1C (stereo not given),-2.76
3,CNS(=O)(=O)CCCN1CCCC1c1noc(C2CC2)n1 (stereo not given),-2.37
4,CN(C(=O)c1cccc2[nH]ncc12)C1CCN(c2ccccn2)CC1,4.76
5,Cc1cc(S(=O)(=O)N2CCc3ccc(F)cc32)cc(C(=O)O)c1C,2.1
6,CCn1ncc(Br)c1CN(C)S(=O)(=O)c1ccc(C)cc1,0.0735
7,CN(Cc1ccco1)Cc1ccccc1CNC(=O)c1ccncc1,-0.97
8,Cn1cc(CN2C[C@@H]3CN(Cc4ccoc4)CCO[C@@H]3C2)cn1,3.69
9,CC(C)c1nc(C(=O)NCCn2ccnc2)nn1-c1cccc(F)c1,-3.06
10,Cc1cc(CN2CCN(C(=O)C(C)C)[C@@H]3CS(=O)(=O)C[C@@H]32)ccc1F,2.51
11,CCN(CC)CC1CN(CCc2ccccc2)Cc2nccn2C1 (stereo not given),-4.79
12,CN(C)C(=O)N1C[C@H]2CCC[C@@]2(COc2ccccn2)C1,3.31
13,CCN1CCOC(CNCc2ccccc2OCc2ccccn2)C1 (stereo not given),3.85
14,CC1c2ncc(COc3cccnc3)n2CCN1C(=O)C1=CCCC1 (stereo not given),-4.09
15,O=C(CN1CCOC(Cn2cccn2)C1)NCCc1ccc(F)cc1 (stereo not given),4.34
16,CS(=O)(=O)NCC1CCCN(C(=O)COCc2ccccc2)C1 (stereo not given),-6.12
17,CN(Cc1ccco1)[C@@H]1CN(Cc2ccc(F)cc2)C[C@@H]2CCCO[C@@H]21,6.12
18,Cc1ccc(CNC2CCN(CCc3ccncc3)CC2)s1,-2.55
19,OC(COc1ccccc1)CN1CCC(c2ccn[nH]2)CC1 (stereo not given),-0.6
20,CCc1cnc(C)nc1NCCN1CCCCCC1,4.13

# Reference: ChEMBL document CHEMBL3988442, “University of Dundee, Small-Polar-MMV Screening Library” (2021)
